# Laboratory results: PubChem BioAssay (NCI)
# Compounds without any hit were thinned out: in the full panel of roughly 79,000, 15% have a hit. A number with no mark means an inactive call. The source made the active and inactive calls. No stated cut-off is given here; in the data, active means growth inhibition above about 70%; inactive means the rest.
# Columns and labels:
# [1] = NCI Yeast Anticancer Drug Screen. Data for the rad50 strain (AID 155);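 further: 0% = growth of vehicle-only cultures of the same strain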; conditions: S. cerevisiae rad50 strain growth inhibition; at 50.0 µM; active compounds read high
# How it was run: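 Yeast carrying a defined DNA repair defect were exposed to test compounds, and growth was compared with vehicle-treated controls to give percent inhibition.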
# [2] = NCI Yeast Anticancer Drug Screen. Data for the mec2-1 strain (AID 157); conditions: S. cerevisiae mec2-1 strain, at 50.0 µM, active compounds read high
# How it was run: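 Using mec2-1 yeast: add compound, measure growth, express inhibition versus vehicle-treated cultures.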
# [3] = NCI Yeast Anticancer Drug Screen. Data for the sgs1 mgt1 strain (AID 161);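 further: 0% = growth of cultures given vehicle only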; conditions: S. cerevisiae sgs1 mgt1 strain, at 50.0 µM, active compounds read high
# How it was run: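 Compounds are added to genetically altered yeast, and growth is compared with cultures given vehicle alone to give percent inhibition.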
# [4] = NCI Yeast Anticancer Drug Screen. Data for the cln2 rad14 strain (AID 165);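 further: 0% = growth equal to vehicle treated cultures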; conditions: S. cerevisiae cln2 rad14 strain, at 50.0 µM, active compounds read high
# How it was run: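 Yeast strain cln2 rad14, bearing defects in cell cycle control and DNA repair, serves as the test system; values reflect growth inhibition compared with vehicle.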
# [5] = NCI Yeast Anticancer Drug Screen. Data for the bub3 strain (AID 167); conditions: S. cerevisiae bub3 mutant strain, at 50.0 µM, active compounds read high
# How it was run: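 Compounds were applied to a genetically altered yeast strain carrying a cell-cycle control defect. Growth inhibition was scored against vehicle-treated controls.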
# [6] = NCI Yeast Anticancer Drug Screen. Data for the mlh1 rad18 strain (AID 175); conditions: S. cerevisiae mlh1 rad18 strain growth inhibition; at 50.0 µM; active compounds read high
# How it was run: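 Steps: expose repair-defective yeast to compound; measure growth; express inhibition against vehicle-treated controls.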
SMILES,growth inhibition [1],growth inhibition [2],growth inhibition [3],growth inhibition [4],growth inhibition [5],growth inhibition [6]
COC(=O)C1=C(C)NC(C)=C(C(=O)OC)C1c1cccc(N=O)c1,9.85%,6.5%,13.3%,4.4%,26.6%,78.2% (active)
Cc1ccc(S(=O)(=O)N2CCN(C=S)CC2)cc1,22.4%,-30.8%,14.2%,3.9%,23.2%,26.9%
O=C(NCCNCCCNC(=O)c1cc(-c2ccccc2)nc2ccccc12)c1cccc(O)c1O,8.4%,22.6%,33.1%,22.6%,49.5%,44.2%
O=C(O)c1c(Br)c(Br)c(Br)c(Br)c1C(=O)Nc1cc([N+](=O)[O-])ccc1O,14.2%,-8.45%,8.9%,7.9%,4.05%,3.85%
ClCCOC(CCl)OCCCl,24.1%,6.9%,22.1%,20.4%,6.5%,14.5%
O=C(O)c1ccc(O)cc1,14.3%,44.7%,-0.9%,2.45%,1.7%,21.9%
Cc1ccc(S(=O)(=O)NCCC(Cl)(Cl)Cl)cc1,21.6%,6.8%,1.05%,1.2%,38%,27.7%
CCCCCCCCCCCCCCCCCCn1cnc2ncnc(Cl)c21,6.95%,5.6%,8.15%,55.3%,96.5% (active),32.7%
COc1cc(C(=O)N=Nc2c(O)[nH]c3ccc(Br)cc23)cc(OC)c1OC,3.55%,-16.6%,-7.1%,-1.9%,2%,-3.1%
C=C(C)C(=O)OCCOCC(CC)CCCC (stereo unspecified),11.2%,-8.8%,-5%,-0.3%,-3.35%,-1.8%
COc1ccc(C23CCCC(=O)C2C2C(=O)CCCC23c2ccc(OC)cc2)cc1 (stereo unspecified),47.4%,-0.85%,4.4%,10.6%,5.25%,13.1%
O=C(Nc1ccccc1-c1ccccc1)c1ccccc1,1.15%,-11.5%,20.1%,11.3%,45.4%,26.9%
O=[N+]([O-])c1ccc2c(c1)Sc1ccccc1N2CCCCCl,-24%,-15.8%,-49.2%,-7.25%,-1.8%,-23.2%
O=C1CSC(C(N=Nc2ccc(Cl)cc2)c2nc3ccccc3[nH]2)=N1 (stereo unspecified),-50.6%,-26.3%,-43.1%,-18.1%,-42.6%,-46.7%
Cc1cc(C)c2c(=O)cc(-c3cccc(Cl)c3)[nH]c2n1,15.6%,-12.4%,-25%,-23.8%,-50.7%,-65.7%
COc1cc(C(=O)OC2CC3CN(CCc4c[nH]c5ccccc45)CC3CC2OC)cc(OC)c1OC (stereo unspecified),5.9%,3.25%,28.4%,32.9%,5.05%,45.7%
C=C1CC(C2CCC(C)(C)C2)OC1=O (stereo unspecified),13.7%,8%,9.15%,17.3%,2.15%,-0.8%
O=C(CCCc1ccccc1)NO,14.7%,33.6%,17.5%,3.35%,10.8%,13.6%
Cc1ccc(/C=N/NS(=O)(=O)c2ccccc2)cc1,18.4%,13.8%,15.6%,-16.7%,12.1%,24.9%
CO/C=C/CCCO,-14.8%,-16.5%,-14.8%,7.55%,-3.55%,-9.7%
COc1cccc(C2c3cc4c(cc3OC(C)(N3CCCC3)C2C)OCO4)c1OC (stereo unspecified),-4%,-4.7%,-4.8%,-4.25%,-13.5%,12.1%

SMILES,growth inhibition [1],growth inhibition [2],growth inhibition [3],growth inhibition [4],growth inhibition [5],growth inhibition [6]
CCOC(=O)C1SC(=Nc2ccc(C)c(C)c2)N=C1C (stereo unspecified),-20.2%,-7.4%,-22.4%,19.7%,4.85%,7.15%
Cc1cc(Cl)ccc1NC(=O)C(=O)C(C(=O)c1ccccc1)C1OC(=O)c2ccccc21 (stereo unspecified),20.9%,-7.45%,14.2%,14.6%,-3.25%,-9.75%
NC(=S)N/C=C\c1nc2ccccc2[nH]c1=O,-34.4%,-18.6%,-39.1%,-21.8%,-12.1%,-15.4%
CCCCCCCC/C=C/CCCCCCCC(=O)N(C)CC(=O)O,-18.6%,-17%,10.8%,-29.1%,22.5%,-8.05%
O=C1c2ccccc2C(=O)N1C/C=C/CN1C(=O)c2ccccc2C1=O,6.85%,-5.7%,12.2%,-9.4%,8.05%,2.5%
CCCc1nc2ccc(C)cc2[nH]1,8.4%,-9%,-18.2%,-11.3%,-1.5%,7.9%
CCCCCCC(C)N1C(=O)c2ccccc2C1=O (stereo unspecified),6.25%,6.75%,4.75%,-39.1%,0.7%,-8.4%
O=C1C(c2ccccc2)=C(c2ccccc2)c2ccc(Cl)cc21,13.7%,15.6%,8.85%,7.75%,0.45%,6.45%
CC(=O)N(C)c1ccccc1O,6.6%,-10.1%,-14.6%,-33.2%,10.2%,-19.9%
c1ccc(C2=NC(c3ccccc3)(c3ccccc3)N=C2c2ccccc2)cc1,2.75%,10.7%,-11.2%,-10.1%,-8.55%,2.5%
O=c1oc(-c2cccc(C[n+]3ccccc3)c2)nc2cc(Cl)ccc12,-14.9%,-6.8%,-11.4%,-0.45%,-7.1%,-4.75%
CC1=NNC(=O)C2CCC(=O)N12 (stereo unspecified),14.8%,1%,7.15%,11.1%,12.1%,22.8%
O=[N+]([O-])c1ccc(C=Nc2ccccc2)cc1,41.1%,24.1%,30.9%,11.9%,1%,26.4%
COc1ccc(/C(=N\NC(=O)C(N)=O)C(c2ccc(OC)cc2)C2(O)C(=O)Nc3c(Cl)cccc32)cc1 (stereo unspecified),-9.45%,-15.4%,-49.5%,32.5%,0.3%,-23.1%
COc1ccccc1-c1cc(=O)c2cc(C)c(C)c(C(=O)O)c2o1,7.05%,3.95%,18.6%,29.7%,7.35%,11.8%
CC(C)NC(=O)OCc1c(COC(=O)NC(C)C)n(C)c2c1ccc1ccccc12,89.8% (active),84.8% (active),83.8% (active),84.5% (active),87.5% (active),85.5% (active)
CCCc1[nH]nc(CCC(=O)N(Cc2ccccc2)Cc2ccccc2)c1CC,-6.65%,-26.4%,11.6%,2.3%,-7.9%,-18.1%
C#CN1C(=O)c2c(c(-c3ccccc3)c(-c3ccc(Oc4ccc(-c5c(-c6ccccc6)c6c(c(-c7ccccc7)c5-c5ccccc5)C(=O)N(C#C)C6=O)cc4)cc3)c(-c3ccccc3)c2-c2ccccc2)C1=O,7.25%,10.1%,1.9%,10.3%,1.4%,15.2%
COc1ccc(CCc2cc(OC)c(O)c(OC)c2)cc1,18.5%,14.8%,36%,19%,30.1%,41%
Cc1ccc(S(=O)(=O)c2ccc(C(=O)O)cc2)cc1,8.1%,10.4%,10.8%,-6.05%,4.05%,17%
